In PubChem BioAssay (NCI) one finds growth data, which are given here for 39 molecules.

“And” between values parts separate entries of the source, which are not always exact repeats. Equal values may be shown once. The panel holds about 83,000 compounds, 20% with a hit somewhere; the sample as a whole holds those more often.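 Assay: single dose, 48 h. Readout: percent growth (0 = no net growth; negative = cell death). Active: <10.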 The source made the active and inactive calls.

This test has as its system HL-60(TB) leukemia. In words: NCI-60 one-dose screen, 48 h (100 = growth as untreated, 0 = no growth, -100 = all killed). To be noted: 10 µM unless noted.
With `CC(=O)[C@H]1CC[C@H]2[C@@H]3C[C@H](C)C4=CC(=O)CC[C@]4(C)[C@H]3C(=O)C[C@]12C`, the growth was 79.7% (inactive).

As to `O=C(NO)c1ccc(Cn2c(=O)n(-c3ccccc3)c(=O)c3ccccc32)cc1`, the growth was 1.26% (active).

For `CCCCCCc1cc2cc(-c3csc(/C=C/c4ccccc4)n3)c(=O)oc2cc1O`, the growth is -46.8% (active).

With `Cc1nn(-c2cc(=O)[nH]c3ccc(Cl)cc23)c(N)c1C#N`, the growth was 100% (inactive). For the molecule `COc1ccc(-c2nc3sc(C)nn3c2-c2nc3cc(C)c(C)cc3[nH]2)cc1`, the growth is 112% (inactive).

In the case of `CCCNC(=O)Nc1ccc2cc3ccc(NC(=O)NCCC)cc3nc2c1`, the growth is 74.9% (inactive). The figure for `Brc1c2c(c(Br)c3ccccc13)CCCC2` is 91.4% (inactive). Take `COc1ccc(/C=C2\Oc3cc(OCCN4CCC(Cc5ccccc5)CC4)ccc3C2=O)cc1OC`: the growth is 99.7% (inactive). The figure for `CCOC(=O)c1ccc(Nc2sc(C(=O)c3ccc(Br)cc3)c(N)c2C#N)cc1` is -2.85% (active); for `COc1cc(/C=C/C(=O)c2c(C)nc3ccccc3c2C)ccc1OCCCN1CCN(C(=O)c2ccco2)CC1` it is 74.7% (inactive); for `CCOC(=O)c1[nH]c(C)c(C(=O)OCc2ccccc2C#N)c1C` it is 86.6% (inactive). The figure for `COc1cccc(CCC2CCCN(c3cc(C)nc(N)n3)C2)c1` (centres undefined) is 1.26% (active); for `Cc1ccc(C2=Nc3c(N)ncnc3NC(c3ccc4c(c3)OCO4)C2)cc1` (centres undefined) it is 33.2% (inactive).

As to `Cc1nc2ccc(-n3ncc(C(=O)c4cc5ccccc5[nH]4)c3N)cc2[nH]1`, the growth was 36.5% (inactive). The figure for `CCCCCCCCCCCC(=O)OCCNC(=O)C[n+]1ccccc1` is 100% (inactive). As for `Cc1cccc(NC2=C(C#N)C(=O)NC3(CCCC3)S2)c1`, the figure is 89.7% (inactive); as for `COc1ncc(-c2ccc3ncnc(Nc4cccc(Cl)c4)c3c2)cc1NS(C)(=O)=O`, 19.1% (inactive); as for `Cc1ccc2nc3ccccc3c(NCc3ccccc3)c2c1`, 40.6% (inactive). The figure for `O=C(Nc1cccc2ccccc12)NC1CC1` is 108% (inactive). As for `CCn1c(=S)sc2c(Nc3ccc(F)cc3)nc(-c3cccnc3)nc21`, the growth was 81.7% (inactive).

Turning to `COc1cc2nc(N3CCC[C@@H](NC4=CC(=O)c5ccccc5C4=O)C3)nc(N)c2cc1OC`, the growth was -60.3% (active). For `CCCCCCC1N=C(N)N=C(N)N1c1cccc(Cl)c1` (centres undefined), the growth is 44.3% (inactive). As for `Cc1noc(C)c1C(=O)OCc1coc2ccccc2c1=O`, the figure is 12.4% (inactive). In the case of `CCCCCCCCCCCCCCCC[N+](C)(C)CCN(Cc1ccc(OC)cc1)c1ncccn1`, the growth was -52.7% (active) and -2.88% (active). Consider `COc1cc(N2C(=O)[C@H](O)C2c2ccc(SC)cc2)cc(OC)c1OC` (some centres undefined), for which the growth was -41% (active).

For `O=C1CCC(=O)N1CC1CC2CCC1C2` (centres undefined), the growth was 128% (inactive) and 97.8% (inactive). On to `c1ccc(C(Nc2ccccn2)(c2ccccc2)c2ccccc2)cc1`, for which the growth is 90.4% (inactive). The figure for `CC(=O)OCC(=O)[C@@]1(O)CC[C@H]2[C@@H]3CC[C@@H]4C[C@H](O)CC[C@]4(C)[C@H]3C(=O)C[C@@]21C` is 94% (inactive). Take `N#Cc1c(O)c2c(c(O)c1C#N)C(=O)c1ccccc1C2=O`: the growth was -38.1% (active).

On to `O=C1c2ccccc2C(=O)c2c(NCCNCCO)ccc(NCCNCCO)c21`, for which the growth was 64.9% (inactive) and 11.4% (inactive) and 2.46% (active). Regarding `CCCCCCC(O)(c1ccc(F)cc1)C(CN1CCOCC1)c1ccccc1` (centres undefined), the growth was 30.8% (inactive).

Turning to `COC(=O)[C@]12CC[C@@H](C(/C=C/c3cccnc3)=N/O)[C@@H]1[C@H]1CC[C@@H]3[C@@]4(C)CC(=C/c5cccnc5)/C(=N/O)C(C)(C)[C@@H]4CC[C@@]3(C)[C@]1(C)CC2`, the growth was 2.86% (active). As for `COc1cc2c(c(OC)c1OC)-c1ccc(OC)c(=O)cc1[C@@H](NC(C)=O)CC2`, the figure is -36% (active) and -38.2% (active); as for `Cc1ccc(-c2nc3ccc(Cl)cc3c(=O)n2N2C(=O)CSC2c2ccccc2Cl)cc1` (centres undefined), 97.1% (inactive); as for `CCN(CC)c1ccc(\C=N/N=C(N)/C(N)=N\N=C/c2ccc(N(CC)CC)cc2)cc1`, 112% (inactive). Turning to `CC(C)C(NC(=O)CN)C(=O)O` (centres undefined), the growth was 94.9% (inactive) and 98.7% (inactive). Regarding `CCCCCC(/C=N\NC(=S)N/N=C/C(=C/c1ccccc1)CCCCC)=C\c1ccccc1`, the growth is 68.8% (inactive).

With `COc1cc(C)cc2oc3oc(=O)c(-c4nc5ccccc5s4)cc3c(=O)c12`, the growth is 109% (inactive). As to `NS(=O)(=O)c1ccc(C2C3=C(CCCC3=O)OC3=C2C(=O)c2ccccc2C3=O)cc1` (centres undefined), the growth is -40.5% (active).
